Reference: PubChem BioAssay (Tox21)
Results filed as inconclusive are left out. Calls of active or inactive are those of the source. Unless noted, calls follow the shape of the dose curve; as a rule, active = well fitted curve in the direction sought with a large enough effect in the repeat runs; inconclusive = weak or mixed curves; inactive = no such curve, though single readings can be large; an effect the other way counts as inactive or inconclusive.

What was measured:
[1] = qHTS assay for small molecule agonists of the p53 signaling pathway (AID 651631; calls by dose curve; also: nearly all actives have a fitted effect of over 15% in size)
In short: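 HCT-116 p53RE-bla reporter line, 16 h compound treatment at 37 °C, then fluorescence after 2 h with B/G FRET substrate.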

[2] = qHTS assay for small molecules that induce genotoxicity in human embryonic kidney cells expressing luciferase-tagged ATAD5 (AID 651632); also: nearly all actives have a fitted effect of over 15% in size
In short: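 HEK293T cells carrying luciferase-tagged ATAD5 were given compound or DMSO vehicle and incubated 16 hr at 37C, 5% CO2. Luciferase activity was read after 30 min at room temperature with Amplite; a rise signals genotoxic stress.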

[3] = qHTS assay for small molecule agonists of the p53 signaling pathway - cell viability (AID 651633; calls by dose curve;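 also: p53RE-bla HCT reporter cells with a stable beta-lactamase p53 reporter; series mostly up to about 83 µM; nearly all actives have a fitted effect of over 30% in size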)
In short: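 p53RE-bla cells were treated with compound for 16 hours at 37 C. Cytotoxicity was then measured as CellTiter-Glo luminescence after 30 min at room temperature.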

[4] = qHTS assay for small molecules that induce genotoxicity in human embryonic kidney cells expressing luciferase-tagged ATAD5 - cell viability (AID 651634; calls by dose curve; also: nearly all actives have a fitted effect of over 25% in size)
In short: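 HEK293T cells carrying luciferase-tagged ATAD5, 2,000 cells/well, exposed to compound for 15.5 hr at 37C. Viability read as live-cell protease activity by CellTiter-Fluor fluorescence after 30 min at 37C.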

[5] = qHTS assay for small molecule disruptors of the mitochondrial membrane potential - cell viability (AID 720634; calls by dose curve;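 also: human HepG2 liver cancer cells; series mostly up to about 83 µM; nearly all actives have a fitted effect of over 20% in size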)
In short: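 HepG2 cells, 2,000 per well, attached overnight, then treated 1 hr at 37 C, 5% CO2. Viability read as ATP by CellTiter-Glo luminescence after 30 min at room temperature. Read in the same wells as the m-MPI membrane-potential dye assay.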

[6] = qHTS assay for small molecule disruptors of the mitochondrial membrane potential (AID 720635)
In short: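 HepG2 cells exposed to compound 1 hr at 37C, then Mito-MPS dye 30 min. Ratio read of aggregate (540/590 nm) versus monomer (490/535 nm) fluorescence.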

[7] = qHTS assay to test for compound auto fluorescence at 590 nm (red) in HepG2 cells (AID 720674)
In short: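 Seeding: 2,000 HepG2 cells/well, MEM/10% FBS, overnight 37 C. Dosing: compound vs DMSO. Incubation: 1 hr, 37 C, 5% CO2. Read: fluorescence 540 ex/590 em, Rose Bengal sodium as red reference.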

[8] = qHTS assay to test for compound auto fluorescence at 535 nm (green) in HepG2 cells (AID 720675)
[9] = qHTS assay to test for compound auto fluorescence at 460 nm (blue) in HEK293 cells (AID 720678)
In short: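 HEK293, 2,000 cells/well, 10% dialyzed FBS; attach 4-5 hr 37C; pin compound or DMSO; o/n 37C/5% CO2; fluorescence 405/460 nm; triamterene-equivalent units.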

[10] = qHTS assay to test for compound auto fluorescence at 590 nm (red) in HEK293 cells (AID 720679)
In short: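 Intensity at 540nm excitation and 590nm emission is reported as Rose Bengal sodium-equivalent autofluorescence. Measurements followed overnight exposure (37C, 5% CO2) of HEK293 cells, 2,000 per well, to 23 nL compound.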

[11] = qHTS assay to test for compound auto fluorescence at 535 nm (green) in HEK293 cells (AID 720680)
[12] = qHTS assay to test for compound auto fluorescence at 460 nm (blue) in HEK293 cell free culture (AID 720681)
In short: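 Compounds were added to cell-free DMEM with 10% FBS and fluorescence read directly. The blue channel used 405 nm excitation and 460 nm emission, with triamterene as the reference fluorophore.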

[13] = qHTS assay to test for compound auto fluorescence at 535 nm (green) in HEK293 cell free culture (AID 720682)
In short: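 Steps: dispense DMEM/10% FBS into empty wells; pin in compound or DMSO; measure fluorescence at 485/535 nm. Values are fluorescein equivalents.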

[14] = qHTS assay to test for compound auto fluorescence at 590 nm (red) in HEK293 cell free culture (AID 720683)
In short: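 Cell-free wells of DMEM with 10% FBS received compound, and intrinsic fluorescence was read at excitation/emission 540/590 nm. Values expressed as equivalence to Rose Bengal sodium.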

[15] = qHTS assay to test for compound auto fluorescence at 590 nm (red) in HepG2 cell free culture (AID 720684)
In short: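 Compound was pinned into wells holding MEM with 10% FBS and no cells, and red fluorescence was read at Ex/Em 540/590 nm. Signal is expressed as auto fluorescence equivalency relative to Rose Bengal sodium.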

[16] = qHTS assay to test for compound auto fluorescence at 535 nm (green) in HepG2 cell free culture (AID 720686)
[17] = qHTS assay to test for compound auto fluorescence at 460 nm (blue) in HepG2 cells (AID 720687)
In short: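 HepG2 cells in MEM with 10% FBS, attached overnight at 37 C, were exposed to compound or DMSO for 1 hr at 37 C, 5% CO2. Blue fluorescence was read at 405/460 nm, with triamterene as reference fluorophore.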

[18] = biological target: Glucocorticoid receptor (Homo sapiens) (UniProt P04150); test: qHTS assay to identify small molecule agonists of the glucocorticoid receptor (GR) signaling pathway (AID 720691; active = well fitted activation curve with a large enough effect in the signal ratio in the repeat runs, not every such curve was filed as active; the % refers to the signal ratio)
Chain of Glucocorticoid receptor (Homo sapiens) (P04150 whole entry, looked up): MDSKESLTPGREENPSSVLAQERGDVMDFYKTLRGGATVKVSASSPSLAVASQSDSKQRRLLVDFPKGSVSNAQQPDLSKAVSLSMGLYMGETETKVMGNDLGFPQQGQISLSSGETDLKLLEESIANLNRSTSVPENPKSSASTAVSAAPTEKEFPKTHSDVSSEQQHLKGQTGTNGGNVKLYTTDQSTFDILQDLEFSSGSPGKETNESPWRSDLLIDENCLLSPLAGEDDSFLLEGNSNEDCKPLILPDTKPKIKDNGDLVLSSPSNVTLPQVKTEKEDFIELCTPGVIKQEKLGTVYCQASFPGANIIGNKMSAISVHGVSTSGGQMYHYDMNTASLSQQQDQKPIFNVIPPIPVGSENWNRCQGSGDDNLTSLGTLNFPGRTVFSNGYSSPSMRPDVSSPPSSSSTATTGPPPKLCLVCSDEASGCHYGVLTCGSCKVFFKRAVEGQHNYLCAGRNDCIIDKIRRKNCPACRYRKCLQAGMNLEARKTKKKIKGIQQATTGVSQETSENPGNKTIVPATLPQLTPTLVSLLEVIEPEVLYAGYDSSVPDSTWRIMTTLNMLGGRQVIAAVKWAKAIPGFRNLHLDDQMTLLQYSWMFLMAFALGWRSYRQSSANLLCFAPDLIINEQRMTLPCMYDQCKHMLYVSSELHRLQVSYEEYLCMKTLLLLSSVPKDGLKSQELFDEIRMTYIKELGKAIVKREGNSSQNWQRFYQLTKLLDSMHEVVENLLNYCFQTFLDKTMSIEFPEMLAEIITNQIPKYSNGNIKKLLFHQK
In short: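 GR-bla HeLa cells carrying a GRE-driven beta-lactamase reporter, exposed to compounds for 18 h at 37 C. Reporter activation read as fluorescence after 2 h with LiveBLAzer B/G FRET substrate at room temperature.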

[19] = qHTS assay to test for compound auto fluorescence at 460 nm (blue) in HepG2 cell free culture (AID 720685)
In short: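 Compound (23 nL) or DMSO pinned into cell-free MEM with 10% FBS; blue fluorescence read at 405/460 nm excitation/emission, expressed as auto-fluorescence equivalency to triamterene.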

[20] = biological target: Glucocorticoid receptor (Homo sapiens) (UniProt P04150); test: qHTS assay to identify small molecule antagonists of the glucocorticoid receptor (GR) signaling pathway (AID 720692; active = well fitted inhibition curve with a large enough effect in the signal ratio in the repeat runs, not every such curve was filed as active; the % refers to the signal ratio)
In short: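 GR-bla HeLa cells carrying a GRE-driven beta-lactamase reporter received compound after 4 h plating, then dexamethasone (5 nM final). After 18 h at 37C, the FRET substrate was loaded for 2 h at room temperature and fluorescence read.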
% is scaled to controls: 0 for no effect and ±100 for the full control effect.

CCCCCCC
inactive: Potency [1] | Potency [2] | Potency [3] | Potency [4] | Potency [5] | Potency [6] | outcome [7] | outcome [8] | outcome [9] | outcome [10] | outcome [11] | outcome [12] | outcome [13] | outcome [14] | outcome [15] | outcome [16] | outcome [17] | Potency [18]

COc1cc(C)ccc1C(C)C
inactive: Potency [1] | Potency [2] | Potency [3] | Potency [4] | Potency [5] | Potency [6] | outcome [7] | outcome [8] | outcome [9] | outcome [10] | outcome [11] | outcome [12] | outcome [13] | outcome [14] | outcome [15] | outcome [16] | outcome [17]

CC(C)C(=O)OC/C=C/c1ccccc1
inactive: Potency [1] | Potency [2] | Potency [3] | Potency [4] | Potency [5] | Potency [6] | outcome [7] | outcome [8] | outcome [9] | outcome [10] | outcome [11] | outcome [12] | outcome [13] | outcome [14] | outcome [15] | outcome [19] | outcome [16] | Potency [18] | Potency [20]

CCOC(=O)C(Br)c1ccccc1 (stereo not drawn)
inactive: Potency [1] | Potency [2] | Potency [3] | Potency [4] | Potency [5] | Potency [6] | outcome [7] | outcome [8] | outcome [9] | outcome [10] | outcome [11] | outcome [12] | outcome [13] | outcome [14] | outcome [15] | outcome [19] | outcome [16] | outcome [17]

C1CSCCS1
inactive: Potency [1] | Potency [2] | Potency [3] | Potency [4] | Potency [5] | Potency [6] | outcome [7] | outcome [8] | outcome [9] | outcome [10] | outcome [11] | outcome [12] | outcome [13] | outcome [14] | outcome [19] | outcome [16] | outcome [17] | Potency [18]

O=C1CCCc2ccccc21
inactive: Potency [1] | Potency [2] | Potency [3] | Potency [4] | Potency [5] | Potency [6] | outcome [7] | outcome [8] | outcome [9] | outcome [10] | outcome [11] | outcome [12] | outcome [13] | outcome [14] | outcome [15] | outcome [19] | outcome [16] | outcome [17] | Potency [18] | Potency [20]

O=c1[nH]cnc2c1ncn2[C@@H]1O[C@H](CO)[C@@H](O)[C@H]1O
inactive: Potency [1] | Potency [2] | Potency [3] | Potency [4] | Potency [5] | Potency [6] | outcome [7] | outcome [8] | outcome [9] | outcome [10] | outcome [11] | outcome [12] | outcome [13] | outcome [14] | outcome [15] | outcome [19] | outcome [16] | outcome [17] | Potency [18] | Potency [20]

CN1CCN(c2c(F)cc3c(=O)c(C(=O)O)cn4c3c2SCC4)CC1
inactive: Potency [1] | Potency [2] | Potency [3] | Potency [4] | Potency [5] | Potency [6] | outcome [7] | outcome [8] | outcome [9] | outcome [10] | outcome [11] | outcome [12] | outcome [13] | outcome [14] | outcome [15] | outcome [19] | outcome [16] | outcome [17] | Potency [18] | Potency [20]

CN(CC1(C)CCCO1)S(=O)(=O)c1ccc(Cl)c(S(N)(=O)=O)c1 (stereo not drawn)
inactive: Potency [1] | Potency [2] | Potency [3] | Potency [4] | Potency [5] | Potency [6] | outcome [7] | outcome [8] | outcome [9] | outcome [10] | outcome [11] | outcome [12] | outcome [13] | outcome [15] | outcome [19] | outcome [16] | outcome [17]

CC(C)c1ccccc1
inactive: Potency [1] | Potency [2] | Potency [3] | Potency [4] | Potency [5] | Potency [6] | outcome [7] | outcome [8] | outcome [9] | outcome [10] | outcome [12] | outcome [13] | outcome [14] | outcome [15] | outcome [19] | outcome [16] | Potency [18] | Potency [20]

CC1=C(O)C(=O)OC1C (stereo not drawn)
inactive: Potency [1] | Potency [2] | Potency [3] | Potency [4] | Potency [5] | Potency [6] | outcome [7] | outcome [8] | outcome [9] | outcome [10] | outcome [12] | outcome [13] | outcome [15] | outcome [19] | outcome [16] | outcome [17] | Potency [18] | Potency [20]

CCCNC(C)C(=O)Nc1c(C)csc1C(=O)OC (stereo not drawn)
inactive: Potency [1] | Potency [2] | Potency [3] | Potency [4] | Potency [5] | Potency [6] | fluorescence, relative to Rose Bengal [7] 0.288% [at 18.6 µM] | fluorescence, % of fluorescein control [8] -0.0675% [at 18.6 µM] | fluorescence, % of triamterene [9] -0.0757% [at 18.6 µM] | fluorescence, % of fluorescent control [10] -0.0511% [at 18.6 µM] | fluorescence, % of fluorescein [11] -0.0722% [at 18.6 µM] | fluorescence, % of fluorescent control [12] -0.0092% [at 18.6 µM] | activity change [13] -0.0482% [at 18.6 µM] | fluorescence, % of Rose Bengal [15] -0.056% [at 18.6 µM] | fluorescence, % of fluorescein control [16] 0.063% [at 18.6 µM] | fluorescence, % of fluorescent control [17] 0.025% [at 18.6 µM] | Potency [18] | Potency [20]

NC/C=C/C(=O)O
inactive: Potency [1] | Potency [2] | Potency [3] | Potency [4] | Potency [5] | Potency [6] | outcome [7] | outcome [8] | outcome [9] | outcome [10] | outcome [12] | outcome [13] | outcome [14] | outcome [15] | outcome [16] | outcome [17] | Potency [18] | Potency [20]

NC(=O)Cc1cccc(C(=O)c2ccccc2)c1N
inactive: Potency [1] | Potency [2] | Potency [3] | Potency [4] | Potency [5] | Potency [6] | outcome [7] | outcome [8] | outcome [9] | outcome [10] | outcome [11] | outcome [12] | outcome [13] | outcome [14] | outcome [19] | outcome [16] | outcome [17] | Potency [18] | Potency [20]
